Here are results for eight compounds from PubChem BioAssay (NCI).

This is part of a sample that, as a whole, favours compounds with a hit. Of some 83,000 tested, about 20% had one in any assay.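 Step 1: grow cells in 96-well plates. Step 2: add test compound at a single concentration. Step 3: incubate 48 h. Step 4: record percent growth.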 A number with no mark means an inactive call. Active and inactive are the calls of the source. The calls were made as follows: active = growth percent below 10; inactive = the rest.

Assay in all cases: NCI-60 one-dose screen, 48 h (100 = growth as untreated, 0 = no growth, -100 = all killed)
Common to all, as to conditions: 10 µM

The subject of test [1] is DU-145 prostate.
Test [2] has as its system K-562 leukemia.
The subject of test [3] is MALME-3M melanoma.
Test [4] concerns MDA-MB-231 breast.
Test [5] has as its system RXF 393 renal.
For test [6], the system named is SF-268 CNS.
Test [7] relates to SF-295 CNS.
The test system of test [8] is SF-539 CNS.
Test [9] relates to UACC-257 melanoma.
In test [10] the test system is M14 melanoma.
Test [11] relates to HCT-15 colon.
Test [12] deals with HT29 colon.
In test [13] the test system is SNB-75 CNS.
The test system of test [14] is SNB-19 CNS.
The test system of test [15] is U251 CNS.
Test [16] has as its system PC-3 prostate.
In test [17] the test system is SK-MEL-5 melanoma.
The subject of test [18] is UACC-62 melanoma.
Test [19] concerns LOX IMVI melanoma.
The test system of test [20] is SK-MEL-28 melanoma.

As for `CCOC(=O)c1ccc(N(C=O)CCC(=O)CCl)cc1`, the growth was -25.8% (active) in test [1]; 4.03% (active) in test [2]; 45.1% in test [3]; -16.5% (active) in test [4]; -37.7% (active) in [5]; 6.04% (active) in test [6]. For the same compound, the growth was -16.1% (active) in [7]; -31.2% (active) in test [8]; 39% in test [9]; -5.18% (active) in test [10]; 17.8% in [11]; 1.42% (active) in test [12]. Also, the growth in [13] is 26.5%; in test [14], 59.4%; in test [15], 4.55% (active); in test [16] it was 26%; in [17], 2.68% (active); in test [18] it was 13%. The growth in test [19] was 3.93% (active); in test [20], 34%.
With `COC(=O)[C@]12CC[C@@H](C)[C@H](C)[C@@H]1C1=CC[C@@H]3[C@@]4(C)CC(=O)[C@H](O)[C@@]5(C)COC(=C45)C[C@@]3(C)[C@]1(C)CC2`, the growth was -85.7% (active) in [1]; -24.9% (active) in [2]; -75.7% (active) in [3]; -72.5% (active) in test [4]; -87.6% (active) in test [5]; -67.2% (active) in test [6]. Moreover, the growth was -77.8% (active) in test [7]; -52.1% (active) in test [8]; -75.1% (active) in test [9]; -66.3% (active) in test [10]; -69.7% (active) in [11]; -61.2% (active) in test [12]. The growth in test [13] was -32.6% (active); in test [14], -54.1% (active); in [15], -88.7% (active); in [16] it was -32.3% (active); in [17], -97.2% (active); in test [18] it was -75.3% (active). Also, the growth in test [19] is -80.7% (active); in test [20] it was -41.8% (active).
As to `Cc1ncc([N+](=O)[O-])n1CCOc1ccc(C(=O)/C=C/c2ccc(C(F)(F)F)cc2)cc1`, the growth in test [1] was 56.4%; in test [2], 14%; in test [3], 81.8%; in [4] it was 82.9%; in [5], 64.1%; in [6], 77.4%. Moreover, the growth was 73.8% in [7]; 57.5% in [8]; 82.9% in test [9]; 79.7% in [10]; 38.1% in test [11]; 29.7% in test [12]. Also, the growth in [13] is 60.1%; in test [14], 69.7%; in test [15], 51.7%; in [16] it was 50.6%; in test [17], 78.4%; in [18], 67.5%. The growth in test [19] is 57.3%; in test [20], 88.2%.
On to `O=NN(CCCl)C(=O)NCc1ccc(-c2ccc(CNC(=O)N(CCCl)N=O)cc2)cc1`, for which the growth in [1] was 112%; in test [2] it was 84.2%; in test [3] it was 74.3%; in test [4], 124%; in [5], 108%; in test [6], 69.7%. Besides, the growth in [7] is 83.2%; in test [8] it was 65.7%; in test [9], 96.6%; in test [10] it was 95.4%; in [11] it was 98.7%; in test [12] it was 96.9%. For the same compound, the growth in test [13] is 82.7%; in [14] it was 84.6%; in test [15], 70.3%; in test [16], 86.7%; in test [17] it was 94.2%; in test [18], 86.2%. Besides, the results for the growth in test [19] and in [20] were 72.2% and 104%, respectively.
Regarding `COc1cc(-c2cc(/C=C/C(C)=O)[nH]n2)cc(OC)c1OC`, the growth in test [1] is 77%; in test [2] it was 46.6%; in test [3], 67.5%; in test [4], 78.8%; in test [5] it was 89.4%; in test [6] it was 82.4%. Moreover, the growth in test [7] is 76%; in test [8], 93.4%; in test [9] it was 79.9%; in test [10] it was 84.9%; in [11], 65.7%; in test [12] it was 66.6%. Besides, the growth was 84.7% in test [13]; 69.1% in test [14]; 56.6% in test [15]; 71.3% in test [16]; 79% in test [17]; 84.6% in test [18]. Besides, the growth is 62% in test [19] and 97.4% in test [20].
On to `CC1(CO)CCCC12OCCO2` (stereo not given), for which the growth in [1] is 117%; in test [2] it was 100%; in test [3], 113%; in test [4], 104%; in test [5], 100%; in test [6], 110%. The growth is 82.3% in [7]; 96.2% in test [8]; 99.8% in [9]; 106% in test [10]; 101% in test [11]; 98.6% in test [12]. The growth in test [13] is 97.2%; in [14], 105%; in test [15] it was 102%; in test [16] it was 103%; in [17], 100%; in [18], 100%. The figures for the growth in test [19] and in [20] were 104% and 108%, respectively.
With `O=C(O)CCCN1C(=O)NC2(C1=O)c1ccccc1-c1ccccc12`, the growth was 105% in test [1]; 99% in test [2]; 97.3% in test [3]; 107% in [4]; 101% in [5]; 95.3% in [6]. Besides, the growth is 95.2% in [7]; 99.7% in test [8]; 91.2% in [9]; 103% in test [10]; 102% in test [11]; 93.3% in test [12]. Besides, the growth in test [13] was 88.9%; in test [14] it was 104%; in [15], 94.7%; in [16] it was 94.4%; in test [17], 96%; in test [18] it was 99.3%. The growth is 94.8% in test [19] and 107% in test [20].
Consider `O=C(OCc1ncc(-c2ccc(C(F)(F)F)cc2)c(NC2CCCCCC2)n1)c1c(F)c(F)c(F)c(F)c1F`, for which the growth is 77.2% in test [1]; 31.9% in [2]; -14.4% (active) in [3]; 81.4% in [4]; 64.3% in test [5]; 72.5% in test [6]. For the same compound, the growth in test [7] is 24.5%; in [8], 96.3%; in [9] it was 34.9%; in [10] it was 43.7%; in [11], 89.3%; in test [12] it was 43.1%. For the same compound, the growth was 76.1% in test [13]; 73.8% in [14]; 46.8% in [15]; 28.6% in test [16]; 36.4% in test [17]; 36.6% in [18]. Moreover, the figures for the growth in test [19] and in test [20] were 57.5% and 47.4%, respectively.
